Screens: PubChem, NMMLSC
Shown are actives, neighbours in structure and some others; about 1.2% of the full set was active somewhere.
GSH fluor: compound fluoresces at 488/530 nm on GSH beads; 0.25% of 190,000 active; GSH beads flow cytometry, compound fluorescence 488/530 nm; stronger effect = higher value; fluorescence (KMESF) at 10 µM; in the data active = fluorescence above about 89;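 also: glutathione beads carrying GST-tagged Bcl family fusion proteins plus one bare bead set; values are compound well signal with DMSO vehicle wells as background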
RGS16-Gao: modulates binding between human RGS16 and Galphao. O15492+P09471. bead-based flow cytometry RGS16-Galphao binding, fluorescence; actives lie on both sides. binding response (% of control), % at 10 µM. 0.38% of 220,000 active;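 also: Galphao activated by GDP with aluminum fluoride before binding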
Target sequence (O15492 whole entry, looked up): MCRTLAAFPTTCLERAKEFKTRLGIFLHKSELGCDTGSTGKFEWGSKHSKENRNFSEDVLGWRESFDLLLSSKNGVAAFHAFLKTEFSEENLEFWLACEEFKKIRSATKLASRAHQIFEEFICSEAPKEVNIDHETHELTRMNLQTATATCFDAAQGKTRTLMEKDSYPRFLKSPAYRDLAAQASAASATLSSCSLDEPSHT
Target sequence (P09471 whole entry, looked up): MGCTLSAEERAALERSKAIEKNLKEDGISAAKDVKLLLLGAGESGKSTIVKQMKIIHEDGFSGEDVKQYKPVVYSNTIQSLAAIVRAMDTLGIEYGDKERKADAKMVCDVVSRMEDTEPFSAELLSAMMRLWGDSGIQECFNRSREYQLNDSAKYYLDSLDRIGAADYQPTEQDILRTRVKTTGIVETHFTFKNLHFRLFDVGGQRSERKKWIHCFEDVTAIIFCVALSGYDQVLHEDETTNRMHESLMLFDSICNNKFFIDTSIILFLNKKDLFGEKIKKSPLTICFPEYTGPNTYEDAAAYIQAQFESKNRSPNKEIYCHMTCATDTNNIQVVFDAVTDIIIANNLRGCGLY
RGS4-Gao reg: human RGS4-Galphao interaction regulation; binding response (% of control), % at 10 µM; 0.33% of 220,000 active; AID 1415; Multiplexed bead flow cytometry, RGS4-Galphao binding; actives lie on both sides; P09471; in the data active = binding response below about 49% or above about 150%; inactive = in between;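 also: fluorescent Galphao activated with aluminum fluoride binding bead-coupled RGS4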
Target sequence (P09471 whole entry, looked up): as above
RGS7-Gao: regulators of human RGS7-Galphao interaction | binding response (% of control), % at 10 µM | 0.35% of 220,000 active | Multiplexed bead flow cytometry, RGS7-Galphao binding; actives lie on both sides | P09471; in the data active = binding response below about 49% or above about 150%; inconclusive = no clear call, values can overlap the other calls; inactive = in between;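 also: fluorescent Galphao held in activated GDP-AlF4 state binding bead-coupled RGS7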
Avidin fluor: avidin bead compound fluorescence profile | Avidin beads, compound fluorescence 488/530 nm, flow cytometry; stronger effect = higher value | fluorescence (KMESF) at 10 µM | 0.38% of 220,000 active; in the data active = fluorescence above about 47
RGS8-Gao: modulates binding of RGS8 to human Galphao; 0.34% of 220,000 active; response (percent of control binding), % at 10 µM; multiplexed bead flow cytometry; actives lie on both sides; P09471; AID 1423; in the data active = response below about 60% or above about 140%; inactive = in between;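 also: Galphao activated as the GDP aluminium fluoride complex binding bead-coupled RGS8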
RGS4-Gao HTS: regulators of human RGS4-Galphao interaction | shares compounds with RGS16-Gao | multiplexed bead flow cytometry, RGS–Galpha-o binding | RGS4–Galpha-o binding response, % at 10 µM | 99% of 1,600 active;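 also: fluorescently labeled Galpha-o bound to GDP with aluminium fluoride binding biotinylated RGS beads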
Avidin counter: biotin-avidin bead binding disruption counter-screen | 1,700 tested, under 10 active | inhibition, % at 10 µM | shares compounds with RGS16-Gao | streptavidin beads, fluorescein-biotin binding, flow cytometry;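 active = inhibition above 50%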;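 also: median green fluorescence of gated singlet beads compared with DMSO control wells; 0% = DMSO wells and 100% = complete loss of bead fluorescence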
RGS8-Gao single: RGS8-Galphao interaction regulation, single point confirmation. binding response (% of control), % at 10 µM. shares compounds with RGS16-Gao. bead-based flow cytometry RGS8-Galphao binding, fluorescence; actives lie on both sides. AID 1836. 3% of 1,700 active; in the data active = binding response below about 72% or above about 130%; inactive = in between;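 also: Galphao activated as GDP AlF4 complex before binding bead RGS8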
RGS7-Gao single: confirmation of regulators of human RGS7-Galphao interaction | shares compounds with RGS16-Gao | bead-based flow cytometry RGS7-Galphao binding; actives lie on both sides | 7.8% of 1,700 active | response (percent of control binding), % at 10 µM | AID 1837; in the data active = response below about 75% or above about 130%; inactive = in between;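 also: fluorescent Galphao activated with GDP and aluminum fluoride binding bead-coupled RGS7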
RGS16-Gao single: RGS16-Galphao interaction regulation, single point confirmation; shares compounds with RGS16-Gao; bead-based flow cytometry, RGS16-Galphao binding; actives lie on both sides; response (% of control binding), % at 10 µM; 4% of 1,700 active; AID 1838; in the data active = response below about 74% or above about 130%; inactive = in between;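 also: Galphao activated as the GDP aluminium fluoride complex binding bead-coupled RGS16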
RGS4-Gao single: confirmation of regulators of human RGS4-Galphao interaction; shares compounds with RGS16-Gao; RGS4-Galphao binding, multiplexed bead flow cytometry; actives lie on both sides; binding response (% of control), % at 10 µM; 4% of 1,700 active; AID 1840; in the data active = binding response below about 74% or above about 130%; inactive = in between
RGS19-Gao single: confirmation of regulators of human RGS19-Galphao interaction. shares compounds with RGS16-Gao. 5% of 1,700 active. bead-based flow cytometry RGS19-Galphao binding; actives lie on both sides. response (percent of control binding), % at 10 µM; in the data active = response below about 50% or above about 160%; inactive = in between;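 also: 100% = no compound control and 0% = blank background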
An asterisk follows results filed as active; ? = inconclusive; . = no result given; ! = repeats disagree; [ ] = dose if it differs, or a comment. Unless noted, no rule for the calls is given here.

SMILES	GSH fluor	RGS16-Gao	RGS4-Gao reg	RGS7-Gao	Avidin fluor	RGS8-Gao	Avidin counter	RGS8-Gao single	RGS7-Gao single	RGS16-Gao single	RGS4-Gao single	RGS19-Gao single	others
N#CC(C#N)=Cc1ccc(N2CCCC2)cc1	20	150	184*[activator]	668*[activator]	118*	71	1	102	103	103	104	86
CC(=NCC1CCCO1)c1c(O)n(C)c(=O)n(C)c1=O (centres undefined)	10	-18*	-9.3*	31*	7	54*	-1	101	92	99	98	96
Cc1c(N=Nc2c(O)n(C)c(=O)n(C)c2=O)c(=O)n(-c2ccccc2)n1C	12	1	65	66	6	58*	1	100	99	98	102	92	RGS4-Gao HTS=65*
CC(C)(C)n1cc(C(=O)c2ccccc2)cc1-c1ccccc1	.	104	99	?	3	98	.	.	.	.	.	.
COc1ccc2c(c1)NP(=S)(Oc1ccccc1)N2 (centres undefined)	.	105	108	?	6	103	.	.	.	.	.	.
Cn1cccc1CN1CCN(C(=O)COc2ccccc2)CC1	17	88	92	95	14	96	.	.	.	.	.	.
COC(=O)C1=CCCN(C)C1	14	13*	16*	5.1*	1	21*	-1	102	100	102	103	97
COc1ccccc1-n1c(O)c(C=NCCN2CCNCC2)c(=O)[nH]c1=O	13	105	103	98	36	100	.	.	.	.	.	.
CCN1CCN(c2cc(N3CCCC3)c(F)cc2[N+](=O)[O-])CC1	17	184*[activator]	108	112	12	122	-2	98	62*	78	79	64	RGS4-Gao HTS=108*
CCC(=O)N1CC(=O)Nc2ccc(Cl)cc2C1c1ccc(F)cc1 (centres undefined)	33	105	105	101	14	101	.	.	.	.	.	.
CCNC(=S)N(C)CCc1cc2c(c(OC)c1C=C1C(=O)N(C)C(=O)N(C)C1=O)OCO2	.	93	90	?	9	96	.	.	.	.	.	.
CCN(CC)c1ccc(/C=C2/C(=O)NC(=O)N(CC3CCCO3)C2=O)cc1 (centres undefined)	14	101	99	100	8	103	.	.	.	.	.	.
CCN1CCN(C(c2cccs2)C(C)NC(=O)Oc2ccccc2)CC1 (centres undefined)	18	100	100	96	5	103	.	.	.	.	.	.
CCSC1=NN1c1cc(C)nc(N)n1	.	97	102	?	9	102	.	.	.	.	.	.
CN(C)C(=O)Nc1cccc(OC(=O)N(C)C)c1	22	108	126	281*[activator]	178*	99	0	98	99	101	101	101	RGS4-Gao HTS=126*
CCC(C)C1NC(=O)C(C(C)=O)=C1O (centres undefined)	.	65	65	?	5	83	.	.	.	.	.	.
BrCC1C[n+]2c(SCc3ccccc3)nc3sc4c(c3c2O1)CCCC4 (centres undefined)	.	221*[activator]	249*[activator]	?	117*	119	0	93	89	91	93	85
O=c1[nH]c(O)c(N=Nc2ccc(S(=O)(=O)N3CCOCC3)cc2)c(=O)[nH]1	8	97	98	97	8	97	.	.	.	.	.	.
Cc1ccccc1-n1c(O)c(/C=N/N2CCOCC2)c(=O)[nH]c1=S	18	46	150*[activator]	138	78*	84	-1	101	101	104	101	115
Cc1ccc(-n2c(O)c(C=NCc3ccco3)c(=O)[nH]c2=S)cc1C	.	97	98	?	8	98	.	.	.	.	.	.
Cn1nc(-c2ccc(OCC(=O)N3CCN(Cc4ccccc4)CC3)cc2)c2ccccc2c1=O	29	38	35*!	42*!	1	66	0	101	104	100	101	87
COC(=O)C(O)(c1ccc(NC(=O)c2cccs2)cc1)C(F)(F)F (centres undefined)	.	102	101	?	4	107	.	.	.	.	.	.
CC(C)NS(=O)(=O)c1ccc(OCC(=O)N2CCN(C)CC2)cc1	20	381	134	130	5	185*[activator]	.	.	.	.	.	.	RGS4-Gao HTS=134*
O=[N+]([O-])c1cc(-c2ccc([As](=O)(O)O)cc2)ccc1[As](=O)(O)O	.	143	146	?	5	131	.	.	.	.	.	.
Nc1c2c(nc3sc4c(c13)CCCCC4)CCCC2	10	89	102	104	3	97	.	.	.	.	.	.
SMILES	GSH fluor	RGS16-Gao	RGS4-Gao reg	RGS7-Gao	Avidin fluor	RGS8-Gao	Avidin counter	RGS8-Gao single	RGS7-Gao single	RGS16-Gao single	RGS4-Gao single	RGS19-Gao single	others
CCOP(=S)(OCC)c1ccc(N(C)C)cc1	65	329	123	116	13	149*[activator]	0	100	100	99	100	89	RGS4-Gao HTS=123*
CN1C(=O)NC(=O)/C(=C/c2ccc([N+](=O)[O-])o2)C1=O	.	41	88	?	4	58*	.	.	.	.	.	.	RGS4-Gao HTS=88*
O=C1NC(=O)N(CC2CCCO2)C(=O)/C1=C/c1cccs1 (centres undefined)	.	160	185*[activator]	?	75*	108	2	88	93	93	99	87
O=c1[nH]c(=O)n(Cc2ccc(F)cc2)c(O)c1/C=N/Nc1ccccc1	.	101	102	?	9	100	.	.	.	.	.	.
Cc1cc(Cl)nc(N)n1	9	311	114	112	5	146*[activator]	-2	96	93	96	96	100	RGS4-Gao HTS=114*
O=c1[nH]c(=S)[nH]c(O)c1N=Nc1ccc(S(=O)(=O)N2CCOCC2)cc1	.	-19*	-36*	?	-4	0.7*	-1	99	98	99	99	89
O=C1NC(c2cccnc2)Nc2sc3c(c21)CCCC3 (centres undefined)	29	23*	86	94	4	72	-3	101	98	100	99	94	RGS4-Gao HTS=86*
COC(=O)c1ccc(CN2CCN(Cc3ccccc3)CC2)cc1	11	101	104	101	27	99	.	.	.	.	.	.
CC(=O)N1CC(=O)Nc2ccc(Cl)cc2C1c1ccc(F)cc1 (centres undefined)	12	11*	25*	19*	2	15*	0	101	100	100	101	99
O=C1CCCN1c1ccc(S(=O)(=O)O)cc1 (tested in a mixture with another compound)	17	108	102	102	15	102	.	.	.	.	.	.
